The list is not random: actives were taken first. Their share in the collection is about 4.1%.
DAX1 inh-1: NR0B1 (DAX1) inhibition. P51843. HEK293 Gal4-DAX1 luciferase reporter, luminescence. inhibition, % at 6.75 µM. hit rate 0.99% among 340,000. AID 504766;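 active means inhibition above the mean over all tested compounds plus 3 SD, cut at about 4.2% in these data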;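 further: 0% = DAX1-transfected cells with DMSO and 100% = empty-vector control cells with DMSO; inhibition shows as a rise in luminescence from relieved DAX1 repression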
Target sequence (P51843 207-470 limits assumed): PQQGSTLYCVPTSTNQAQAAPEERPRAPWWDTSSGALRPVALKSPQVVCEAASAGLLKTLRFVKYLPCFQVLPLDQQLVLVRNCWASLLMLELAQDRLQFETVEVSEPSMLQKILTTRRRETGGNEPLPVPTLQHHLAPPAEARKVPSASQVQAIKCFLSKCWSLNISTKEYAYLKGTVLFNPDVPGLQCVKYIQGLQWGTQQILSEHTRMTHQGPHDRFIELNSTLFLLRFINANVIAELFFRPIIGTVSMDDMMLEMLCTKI
DAX1 inh-2: blocks DAX1 repression of SF-1 activated StAR promoter. HEK293T StAR-luciferase reporter, SF-1/DAX-1 repression relief. hit rate 1.1% among 370,000. inhibition, % at 6.8 µM;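 active means inhibition above the mean over all tested compounds plus 3 SD, cut at about 3.6% in these data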;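 further: 0% = DAX-1 cells with DMSO and 100% = cells lacking DAX-1 with DMSO; higher inhibition means more luminescence from relief of DAX-1 repression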
ssDAF-12 act: activates DAF-12 receptor from parasite S. stercoralis. HEK293 ssDAF-12/GRIP1 lit1-tk-luc reporter, luminescence; % of 3 µM dafachronic acid response. activation, % at 6.8 µM. hit rate 1% among 370,000;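 active means activation above the mean over all tested compounds plus 3 SD, cut at about 0.9% in these data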;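 further: 0% = DMSO-only wells and 100% = 3 µM delta7-dafachronic acid wells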
hgDAF-12 ag: agonists of H. glycines DAF-12 nuclear receptor; activation, % at 6.8 µM; HEK293 GAL4-hgDAF12 UAS-luciferase reporter, agonist luminescence; normalized to butyrate control; hit rate 1.8% among 370,000;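 active means activation above a cutoff set at the mean of all screened compounds plus 3 SD, cut at about 10% in these data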;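 further: 0% = DMSO wells and 100% = sodium butyrate wells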
hcDAF-12 act: activates DAF-12 receptor from parasite H. contortus; HEK293 hcDAF-12 lit1-tk-luc reporter, luminescence; 0% DMSO, 100% Δ7-dafachronic acid; activation, % at 6.8 µM; hit rate 1.4% among 370,000; AID 652067;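 active means activation above the mean of all tested compounds plus 3 SD, cut at about 5.5% in these data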;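 further: 100% = response to 3 µM Δ7-dafachronic acid high control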
An asterisk follows results filed as active; nt = no result shown.

SMILES	DAX1 inh-1	DAX1 inh-2	ssDAF-12 act	hgDAF-12 ag	hcDAF-12 act
O=C(NCCN1CCC2(CC1)C(=O)NCN2c1ccccc1)C(c1ccccc1)c1ccccc1	nt	1.2	-1.2	-0.4	-1.8
COc1ccc(-c2nc3ccccc3c(=O)o2)cc1	0.4	2.4	-0.2	6.3	5.9*
C[C@H](Cc1ccc(OCC(=O)O)cc1)NC[C@H](O)c1cccc(Cl)c1	nt	1.3	-0.6	-0.9	-2.2
CN(C)c1ccc(/C=C2\C(=O)NC(=O)N(CCc3ccc(F)cc3)C2=O)cc1	5.5*	-0.3	-1.9	-0.5	-1.4
COC(=O)c1c(C)[nH]c(C(=O)C(Cc2ccccc2)N(C)C)c1C (stereo unspecified)	-0.3	0.0	-0.1	1.9	6.4*
Cc1ccccc1NC(=S)NC(NC(=O)CF)C(Cl)(Cl)Cl (stereo unspecified)	5.6*	-0.5	-0.7	-4.8	0.8
CCC12CCN(CC3(O)CC3)C(Cc3ccc(O)cc31)C2(C)C (stereo unspecified)	nt	-0.3	-0.8	-1.7	-0.1
O=c1[nH]c2cc(Cl)ccc2n1C1CCN(Cc2ccc(-c3nc4ccc(F)cc4nc3-c3ccccc3)cc2)CC1	nt	-1.0	-1.5	0.4	2.1
CC1CCCN(c2ccc(C(=O)N3CCC4(CC3)OCCO4)cc2[N+](=O)[O-])C1 (stereo unspecified)	-0.7	0.7	-1.4	-0.7	-2.7
O=c1[nH]c(=S)[nH]c(O)c1/C=C1/C=c2ccccc2=N1	2.7	0.1	0.0	3.4	5.8*
CCOC(=O)CNC(=O)N1Cc2cc(Br)ccc2-n2nncc2C1	nt	-0.3	-0.7	2.8	0.1
CCOC(=O)[C@]12Cc3cc(C)ccc3[C@H]1N(C(C)C)C(=O)c1ccccc12	nt	4.2*	-0.9	-1.1	2.2
COCCN1C(=O)NC(=O)/C(=C\c2ccc(F)cc2)C1=O	-0.2	0.2	-1.5	4.9	-1.2
N#CC1c2ccccc2-n2nncc2CN1C(=O)c1ccc([N+](=O)[O-])o1 (stereo unspecified)	nt	-1.9	-1.9	-3.0	-1.1
CC(=NNC(=S)N1CC2CCC(CC2)C1)c1nccs1	-3.8	-0.7	0.1	12.1*	4.7
c1ccc2c(c1)-c1cccc3cccc-2c13	5.3*	1.4	-1.1	0.1	-0.3
Cc1ccc2nc(-c3ccc(CN4CCC(n5nnc6ccccc65)CC4)cc3)c(-c3ccccc3)nc2c1	nt	-4.3	-2.2	-3.1	-4.2
CCOC(=O)[C@]12Cc3cc(OC)ccc3[C@H]1N(C1CCCCC1)C(=O)c1cc(OC)ccc12	nt	-1.2	-1.1	-0.1	-2.0
O=C(c1ccc(N2CCCCC2)c([N+](=O)[O-])c1)N1CCC2(CC1)OCCO2	5.1*	-0.8	-1.8	-1.2	-1.5
CCOC(=O)c1c(C)[nH]c(C(=O)C(Cc2ccccc2)N(C)C)c1C (stereo unspecified)	0.4	-0.9	-1.0	2.7	-2.0
CCCCn1c(O)c(/C=C2/C=CC=N2)c(=O)[nH]c1=O	5.4*	0.1	-0.8	0.3	-2.1
COc1cc(O)c2c(c1)/C=C/C[C@H](O)[C@H](O)[C@@H](O)/C=C/C[C@H](C)OC2=O	nt	0.8	-0.2	0.2	-2.1
Fc1cccc(F)c1-c1nc(-c2ccc(Cl)cc2)no1	2.2	0.2	1.8*	8.3	3.0
O=C(CSc1ccccc1)N1CCC2(CC1)OCCO2	1.1	3.9*	-0.6	4.5	2.8
COc1cc2nc(CN3CC=C(c4ccccc4)CC3)[nH]c(=O)c2cc1OC	6.0*	-0.9	-0.5	8.0	0.7
SMILES	DAX1 inh-1	DAX1 inh-2	ssDAF-12 act	hgDAF-12 ag	hcDAF-12 act
CN(C)C(=O)Oc1ccnc2cc(Cl)ccc12	5.5*	-0.7	-1.6	-1.5	-1.9
CCOC(=O)[C@]12Cc3ccccc3[C@H]1N(C)C(=O)c1cc(OC)ccc12	nt	3.7*	-1.5	-2.2	-0.9
N=c1c2c(-c3ccccc3)c(-c3ccccc3)n(Cc3ccccc3)c2ncn1C1CCC(O)CC1 (stereo unspecified)	nt	-2.1	-0.7	1.2	-0.6
COc1ccc(Br)cc1CNCCc1ccc2c(c1)OCO2	1.9	-0.4	-1.8	0.4	-1.1
N#Cc1ccc(NC(=S)N2Cc3ccc(Br)cc3-n3nncc3C2)cc1	nt	-0.7	-1.2	-3.3	-2.4
COc1ccc(CNCC(=O)N2CCC3(CC2)OCCO3)cc1	0.2	0.0	-1.4	4.7	-1.1
NC(Cc1ccc(Cl)cc1)c1csc(Nc2ccccn2)n1 (stereo unspecified)	nt	-1.3	-1.1	-0.1	-0.4
COc1cc(C=C2C(=O)NC(=O)NC2=O)ccc1OCc1ccc([N+](=O)[O-])cc1	1.8	1.7	-0.6	13.1*	2.7
CN(C)c1ccc([N+](=O)[O-])c([N+](=O)[O-])c1	4.4*	-0.2	-1.0	-1.8	0.9
NC(Cc1ccccc1)c1csc(Nc2ccccn2)n1 (stereo unspecified)	nt	1.7	0.3	10.7*	3.9
C/C(=N\NC(=O)c1ccccc1)c1c(O)n(Cc2ccccc2)c(=O)[nH]c1=O	nt	1.1	-0.8	11.4*	2.7
CN1C(=O)[C@@]23C[C@]4(c5c[nH]c6ccccc56)c5ccccc5N(S(=O)(=O)c5ccccc5)[C@@H]4N2C(=O)[C@@H]1SS3	nt	nt	-3.7	-14.3	-8.7
COC(=O)C1(N(C)c2ccccc2)CCN(Cc2ccccc2)CC1	nt	1.3	-0.8	-0.4	2.3
Cc1cc(/C=C2\C(=O)NC(=O)N(c3cccc(Br)c3)C2=O)c(C)n1C	2.2	0.2	-1.1	-0.2	-0.2
O=C(Nc1ccccc1)N1Cc2cc(Br)ccc2-n2nncc2C1	nt	-1.6	-0.7	-1.1	-0.3
CN1C(=O)NC(=O)[C@]2(Cc3ccccc3N3CCN(c4ccccc4)CC32)C1=O (stereo partly specified)	2.1	2.0	-0.2	8.0	4.4
O=c1[nH]c(=O)n(-c2cccc(F)c2)c(O)c1/C=C1\C=Nc2ccccc21	1.0	0.0	0.4	0.7	5.7*
O=C(CN1C(=O)[C@@H](Cc2c[nH]c3ccccc23)N=C(c2ccccc2)c2ccccc21)NC1CCCCC1	nt	0.8	-1.1	0.7	-1.1
Cc1cccc2c1=NC(=O)/C(=C/c1c(O)[nH]c(=O)[nH]c1=O)C=2	1.5	-0.4	0.1	-0.1	5.4
Cc1cc(/C=C2/C(=O)NC(=O)N(c3ccc(Br)cc3)C2=O)c(C)n1C	3.5	-0.5	-0.2	2.7	5.9*
Cn1cccc1/C=C1/C(=O)NC(=O)N(C(C)(C)C)C1=O	4.8*	-0.8	-1.3	-2.2	-1.4
O=C1NC(=O)C(=Cc2ccc(Oc3ccc([N+](=O)[O-])cc3)cc2)C(=O)N1	0.6	nt	nt	nt	nt
CC1CCCN(CC(=O)c2ccc(Cl)c(Cl)c2)C1 (stereo unspecified)	0.7	2.0	-0.7	2.4	-1.1
C=CCn1c(O)c(C(CC)=NCc2ccco2)c(=O)[nH]c1=O	4.9*	-0.4	-0.4	-0.4	-0.4
COc1ccc(-n2nc(C(=O)NCC(=O)N3CCC4(CC3)OCCO4)c3ccccc3c2=O)cc1	0.8	1.2	-0.6	8.3	5.8*
